In the library only some 2.4% were active in any assay of this set; here they are far more common.
D2 PAM-1: positive allosteric modulators of human D2 dopamine receptor; HEK293 T-REx D2, calcium flux, EC20 dopamine potentiation; potentiation, % at 10 µM; hit rate 0.34% among 340,000; AID 485347;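 active = potentiation over 3 SD above the plate norm, cut at about 30% in these data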; note: 0% is about no effect
Target sequence (P14416 whole entry, looked up): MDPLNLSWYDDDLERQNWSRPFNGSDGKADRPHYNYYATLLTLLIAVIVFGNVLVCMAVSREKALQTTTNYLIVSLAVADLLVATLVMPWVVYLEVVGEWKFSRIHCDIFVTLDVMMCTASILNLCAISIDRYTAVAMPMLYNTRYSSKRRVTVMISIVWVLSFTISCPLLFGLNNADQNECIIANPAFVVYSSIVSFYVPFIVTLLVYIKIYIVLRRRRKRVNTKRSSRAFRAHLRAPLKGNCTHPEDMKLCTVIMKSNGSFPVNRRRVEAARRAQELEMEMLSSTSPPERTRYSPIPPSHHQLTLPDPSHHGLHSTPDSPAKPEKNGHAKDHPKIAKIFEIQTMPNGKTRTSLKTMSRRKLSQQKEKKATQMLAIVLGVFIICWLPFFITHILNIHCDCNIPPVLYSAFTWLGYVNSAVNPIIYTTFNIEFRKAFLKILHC
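Using a no-wash calcium dye in inducible, force-coupled HEK293 Trex cells expressing D2, we tracked fluorescence each second for 180 s after compound, then for 180 s after EC20 dopamine to detect augmented signalling.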
D2 PAM-2: human D2 receptor positive allosteric modulation; P14416; DiscoveRx D2 beta-arrestin cells, luminescence, 90 min; 100% = 57 uM dopamine signal; potentiation, % (test concentration not listed); hit rate 0.23% among 360,000; in the data active = potentiation above about 50%; inconclusive = mostly about 30% to 49%
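PathHunter beta-arrestin assay in DiscoveRx D2 cells. Compounds were added with an EC20 of dopamine (50 nM final) for 90 min at 37 deg C. Luminescence was read 1 h after detection reagent, with 57 uM dopamine as the EC100 control.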
D2 ag-1: human D2 receptor agonism in beta-arrestin assay; P14416; DiscoveRx PathHunter D2 beta-arrestin, luminescence, 90 min; 100% = 57 uM dopamine signal; activation, % (test concentration not listed); hit rate 0.084% among 360,000; in the data active = activation above about 40%; inconclusive = between about 15% and that limit
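Agonist mode: compounds alone added to overnight-plated D2 PathHunter cells for 90 min at 37 C, with 57 uM final dopamine (EC100) defining full response. Beta-arrestin recruitment detected by chemiluminescent reagent, read after 1 h at ambient temperature.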
D2 antagonist: D2 dopamine receptor (human) antagonism; HEK293 TREx D2 cells, calcium flux, dopamine EC80; AID 485344; hit rate 2% among 340,000; inhibition, % at 10 µM; in the data active = inhibition above about 30%; inactive = below that, where a call was filed; note: 0% is about no effect
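Overnight-induced (tetracycline, 30 C) HEK293 T-REx cells carrying force-coupled D2 receive a no-wash calcium dye, then compound, then EC80 dopamine at 180 s; signals are read kinetically throughout.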
D2 ag-2: agonists of human D2 dopamine receptor; activation, % at 2 µM; HEK293 T-REx D2 cells, calcium flux agonist mode; P14416; hit rate 0.53% among 340,000;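 active = activation over 3 SD above normal in the single-dose calcium agonist read, cut at about 30% in these data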; note: 0% is about no effect
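Tetracycline-induced HEK293 T-REx cells with force-coupled D2 receptor, plated overnight at 30 C, loaded with no-wash calcium dye. After a 10 s baseline, compound was pin-added and calcium flux read kinetically for 180 s; calcium rises flagged agonists.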
An asterisk follows results filed as active; u = inconclusive; x = no result shown.

SMILES	D2 PAM-1	D2 PAM-2	D2 ag-1	D2 antagonist	D2 ag-2
COc1ccc(C(=O)Nc2cccc(/C(C)=N/NC(=O)c3ccc([N+](=O)[O-])cc3)c2)cc1OC	-4	-4	-2	-2	1
CN(C)NC(=S)Nc1cccc(Cl)c1	2	-2	3	45*	1
S=c1[nH]c(-c2ccccc2)cn1/N=C/c1ccccc1Br	-5	-47	-2	-12	0
CC(C)C(C)NC(=O)CN1C(=O)NC2(CCCCCC2)C1=O (centres undefined)	1	-10	0	5	1
O=c1oc(-c2ccco2)nc2c1cnn2-c1ccccc1	-1	-8	-3	2	1
CCOc1ccc(NC(=O)CCN2C(=O)CSc3ccccc32)cc1	-11	-5	3	-9	1
CCc1cc2c(cc3c(=O)n(CC(=O)NCCCN4CCCCCC4)nc(CC)n32)s1	-21	-1	-6	33*	-1
COC(=O)c1cc(NC(=O)CN(c2ccccc2OC)S(=O)(=O)c2ccccc2)ccc1Cl	-4	-7	-2	36*	1
COc1cc(CNC(=O)CCCCCCC(C)C)ccc1O	-3	3	1	x	x
O=C(Nc1ccnn1C1CCN(Cc2cccnc2)CC1)c1ccccc1Cl	5	7	-3	-7	0
CCOCCCNC(=O)Cc1ccc(OC)c(OC)c1	29	13	0	-3	-1
COc1ccccc1N1CCN(CCC(=O)Nc2ccc(F)cc2)CC1	-23	-28	-5	66*	5
O=C(CC1SC(=NCC2CCCO2)NC1=O)Nc1cc([N+](=O)[O-])ccc1Cl (centres undefined)	-14	-15	0	0	2
Cc1ccc(NC(=O)CN2C(=O)NC(Cc3c[nH]c4ccccc34)C2=O)cc1S(=O)(=O)N1CCCCC1 (centres undefined)	7	-4	1	-16	0
COc1ccc(CNCc2ccco2)cc1OCc1ccccc1	16	-28	-5	37*	-1
N#CCC(=N)N1CCN(c2cccc(Cl)c2)CC1	-15	-22	0	63*	1
CCC1Oc2ccc(C)cc2N(CC(=O)NCCN2CCOCC2)C1=O (centres undefined)	14	-4	8	4	1
CCOC(=O)C1CCN(C(=O)COc2ccc(S(=O)(=O)NC(C)C)cc2Cl)CC1	9	-26	-1	7	0
COc1cccc(-n2cc(-c3ccc(F)cc3)[nH]c2=S)c1	-2	-6	u	-21	0
c1ccc2oc(SCc3nc4ccccc4s3)nc2c1	0	-12	-4	9	0
NC(=Nc1ccc(Cl)cc1)c1ccccc1	-13	1	0	34*	29
Cc1onc(C(=O)Nc2cccnc2Cl)c1[N+](=O)[O-]	2	2	4	6	0
Cn1nc(-c2ccc(Cl)cc2)c2cc(C(=O)NCCCN3CCCC3)sc21	-26	11	14	33*	0
CC1=C/C(=N\OS(=O)(=O)c2ccccc2)C(C)=CC1=O	5	79*	u	-6	1
CCOC(=O)c1sc(-c2ccccc2)nc1C	2	1	1	0	1
SMILES	D2 PAM-1	D2 PAM-2	D2 ag-1	D2 antagonist	D2 ag-2
OC(COc1ccc2c(c1)OCO2)CN1CCc2ccccc2C1 (centres undefined)	-25	-32	0	42*	1
COc1ccc(S(=O)(=O)Nc2ccc3c(c2)n(C)c(=O)n3C)cc1F	0	-4	4	-3	-1
COc1ccc(-c2c(C)[nH]n3c(=O)c(Cc4ccccc4)c(C)nc23)cc1	-24	-40	-3	31*	1
Cn1c(SCC(=O)NCCNC(=O)CSc2nnc(C(F)(F)F)n2C)nnc1C(F)(F)F	-16	-14	-1	33*	0
O=C(CSc1nccn1-c1ncc(C(F)(F)F)cc1Cl)c1ccc(Br)cc1	3	-14	0	-20	0
O=C(CCc1ccccc1)NC(=S)Nc1cccc(Br)c1	6	80*	u	-5	0
O=C(N/N=C/c1cccnc1)C1CCCCC1	32*	-6	0	-19	0

From PubChem
